Screening results (PubChem BioAssay)
Most compounds without a hit are left out; they make up all but 1.9% or so of the library.
zVAD death inh – L929 zVAD cell death inhibition; viability rescue, % at 10 µM; actives 0.38% (n = 220,000); AID 1377; L929 zVAD necroptosis rescue, ATP luminescence, 24 h; with zVAD 60 µM;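 active = activation, scaled between plate controls, above about 75%, limit read from the data; inactive = activation under that limit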
Hsp70 activator – Hsp70 transcriptional activation, primary screen; HeLa Hsp70 promoter luciferase reporter, luminescence; scaled: vehicle 0, proteasome-inhibitor control 100%; activation, % at 10 µM; actives 0.04% (n = 200,000); AID 1203;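 active = activation above the mean across all tested compounds plus 3 SD, cutoff set per campaign, cut at about 5.5% in these data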
TNF necrop inh – blocks TNF-alpha induced death of Jurkat FADD-/- cells; Jurkat FADD-/- TNF necroptosis rescue, ATP luminescence, 24 h; 0 = TNF only, 100 = no-TNF cells; activation (protection from cell death), % at 10 µM; actives 0.068% (n = 220,000);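 active = activation, meaning protection from cell death, of at least 50% relative to plate controls; inactive = activation below 50%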;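 also: necroptosis triggered by 40 ng/mL TNF-alpha added together with compound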
HSF1 activator – increases HSF-1 driven luciferase reporter signal; activation, % at 9 µM; NIH3T3-HGL HSF-1 luciferase reporter, MG132, 8 h; 100% = twice DMSO control signal; actives 1.7% (n = 300,000);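 active = mean replicate activation of at least 50% with a set share of replicates each reaching 50%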
Hits are given with their value.

How did CCC1=NN(C(=O)c2ccc(Cl)cc2)C(O)(c2ccccc2)C1 (centres undefined) do in these assays?
HSF1 activator: inactive

How did O=C1Nc2ccccc2/C1=C/c1cnc(-c2ccccc2)[nH]1 do in these assays?
zVAD death inh: inactive; TNF necrop inh: inactive; HSF1 activator: 64.3

How did COc1ccc(Cn2c(-c3ccc(Br)cc3)c[n+]3ccccc23)cc1 do in these assays?
zVAD death inh: inactive; Hsp70 activator: inactive; TNF necrop inh: inactive; HSF1 activator: 62

How did Cc1ccnc(NC(=O)c2ccc([N+](=O)[O-])s2)c1 do in these assays?
HSF1 activator: 69.7

What do the screens show for `Cn1ccnc1SCC(=O)Nc1sccc1C#N`?
zVAD death inh: inactive; Hsp70 activator: inactive; TNF necrop inh: inactive; HSF1 activator: inactive

How did CC(=O)C1=C(O)C(=O)N(Cc2ccccc2)C1c1ccco1 (centres undefined) do in these assays?
zVAD death inh: inactive; Hsp70 activator: inactive; TNF necrop inh: inactive; HSF1 activator: inactive

Results for Cc1ccc(SCc2ccc(C(=O)Nc3nccs3)o2)cc1 ?
HSF1 activator: inactive

What do the screens show for `Cn1c(N)c(C(=O)c2cc(-c3ccccn3)nc3ccccc23)c(=O)[nH]c1=O`?
zVAD death inh: inactive; Hsp70 activator: inactive; TNF necrop inh: inactive; HSF1 activator: inactive

What do the screens show for `COc1cc(NC2c3ccccc3C(=O)N2Cc2ccc3c(c2)OCO3)cc(OC)c1` (centres undefined)?
zVAD death inh: inactive; TNF necrop inh: inactive; HSF1 activator: inactive

Results for O=C(COC(=O)c1cc(-c2cccs2)nn1-c1ccccc1)Nc1ccc(Cl)c([N+](=O)[O-])c1 ?
zVAD death inh: inactive; Hsp70 activator: inactive; TNF necrop inh: inactive; HSF1 activator: inactive

Results for COc1ccc(N2C(=O)CC(N3CCC(c4nc5ccccc5[nH]4)CC3)C2=O)cc1 (centres undefined) ?
zVAD death inh: inactive; Hsp70 activator: inactive; TNF necrop inh: inactive; HSF1 activator: inactive

How did COCc1cc(=O)[nH]c(SCCS(=O)(=O)c2ccc(Cl)cc2Cl)n1 do in these assays?
zVAD death inh: inactive; TNF necrop inh: inactive; HSF1 activator: 78.4

How did Cc1cc(C)n(CCc2nc(-c3ccc(-c4ccccc4)cc3)cs2)n1 do in these assays?
zVAD death inh: inactive; Hsp70 activator: inactive; TNF necrop inh: inactive; HSF1 activator: 52.3

How did Cc1snc2sc(C(=O)c3ccc(Br)cc3)c(N)c12 do in these assays?
zVAD death inh: inactive; Hsp70 activator: inactive; TNF necrop inh: inactive; HSF1 activator: inactive

Results for CCN(CC(=O)Nc1cc(S(=O)(=O)N2CCOCC2)ccc1C)Cc1ccccc1 ?
HSF1 activator: inactive

Results for CCc1cc2cc(C(=O)Nc3ccccc3F)sc2s1 ?
zVAD death inh: inactive; Hsp70 activator: inactive; TNF necrop inh: inactive; HSF1 activator: 57

How did CCc1nnc(NC(=O)c2ccc(COc3ccc(C)cc3)o2)s1 do in these assays?
zVAD death inh: inactive; Hsp70 activator: inactive; TNF necrop inh: inactive; HSF1 activator: inactive

What do the screens show for `COc1cccc(CSc2nnc(C(F)(F)F)n2Cc2ccc(F)cc2)c1`?
zVAD death inh: inactive; Hsp70 activator: inactive; TNF necrop inh: inactive; HSF1 activator: 87.5

What do the screens show for `CSc1ccccc1OCc1cc(C(=O)N(C)Cc2ccc(C)o2)no1`?
HSF1 activator: 57.2

Results for O=C(Nc1ccccc1Cl)C1CCCN(S(=O)(=O)c2ccc(-n3cnnn3)cc2)C1 (centres undefined) ?
HSF1 activator: inactive

What do the screens show for `CCN(CC)C(=O)c1ccc(-c2nnc(Nc3ccc(C(=O)N(C)C)cc3)c3ccccc23)cc1`?
HSF1 activator: inactive

How did O=C(CC1(O)C(=O)Nc2ccc(Br)cc21)c1ccc2c(c1)OCO2 (centres undefined) do in these assays?
zVAD death inh: inactive; Hsp70 activator: inactive; TNF necrop inh: inactive; HSF1 activator: 57.4

What do the screens show for `CC1CCCC/C1=N\Nc1ccc(S(N)(=O)=O)cc1[N+](=O)[O-]` (centres undefined)?
zVAD death inh: inactive; Hsp70 activator: inactive; TNF necrop inh: inactive; HSF1 activator: 67.9

How did CC(=O)c1ccc(N(C(=O)Cc2c[nH]c3ccccc23)C(C(=O)NC2CCCCC2)c2cccs2)cc1 (centres undefined) do in these assays?
zVAD death inh: inactive; Hsp70 activator: inactive; TNF necrop inh: inactive; HSF1 activator: inactive

How did Cc1cc(NC(=O)CCC(=O)N(c2ccccc2)C(C(=O)NC2CCCC2)c2ccccc2F)no1 (centres undefined) do in these assays?
HSF1 activator: inactive

Results for CC(C)=C1C2CCC1C1C(=O)N(c3nc(-c4ccccc4)c(C)s3)C(=O)C21 (centres undefined) ?
zVAD death inh: inactive; Hsp70 activator: inactive; TNF necrop inh: inactive; HSF1 activator: 74.1

What do the screens show for `N#C/C(=C\c1cn(Cc2ccc(F)cc2)c2ccccc12)C(=O)NCc1ccco1`?
zVAD death inh: inactive; Hsp70 activator: inactive; TNF necrop inh: inactive; HSF1 activator: inactive

How did COc1cc(SC)ccc1C(=O)Nc1ccc2c(c1)CCC2 do in these assays?
HSF1 activator: 92.5

How did CCOc1ccc2nc(NC(=O)CSc3cn[nH]n3)sc2c1 do in these assays?
HSF1 activator: 55.1

How did COCCn1c(=O)[nH]c2cc(C(=O)N3CCN(c4cccc(Cl)c4)CC3)ccc2c1=O do in these assays?
HSF1 activator: 52.9

What do the screens show for `CCN(CC)c1ccc(/C=C2\SC(=O)N(C(C)C)C2=O)o1`?
zVAD death inh: inactive; TNF necrop inh: inactive; HSF1 activator: 295

Results for O=C(O)CC1=C(Nc2ccccc2)C(=O)N(c2ccccc2)C1c1ccc(F)cc1 (centres undefined) ?
zVAD death inh: inactive; Hsp70 activator: inactive; TNF necrop inh: inactive; HSF1 activator: inactive

What do the screens show for `Cc1cc(-c2ccc(C(C)C)c(S(=O)(=O)N3CCN(c4ccccn4)CC3)c2)on1`?
HSF1 activator: inactive

What do the screens show for `CC(C)n1c(CN(C)c2ccccc2)nc2ccccc21`?
HSF1 activator: inactive

How did Cc1c(CCO)c(=O)n(-c2ccccc2)n1S(=O)(=O)c1ccc(Cl)cc1 do in these assays?
zVAD death inh: inactive; Hsp70 activator: inactive; TNF necrop inh: inactive; HSF1 activator: inactive

Results for COc1ccc(NC(=O)NCCC2=CCCCC2)cc1 ?
zVAD death inh: inactive; Hsp70 activator: inactive; TNF necrop inh: inactive; HSF1 activator: 72.1

Results for Clc1cccc(Cl)c1/C=N\Nc1nccs1 ?
zVAD death inh: inactive; Hsp70 activator: inactive; TNF necrop inh: inactive; HSF1 activator: 141.7

How did COc1cccc(C(=O)N/N=C/C(Br)=C/c2ccccc2)c1 do in these assays?
zVAD death inh: inactive; Hsp70 activator: inactive; TNF necrop inh: inactive; HSF1 activator: 56

Results for CC(=O)Nc1ccc(C(=O)OCc2ccc(Cl)cc2)cc1 ?
zVAD death inh: inactive; Hsp70 activator: inactive; TNF necrop inh: inactive; HSF1 activator: inactive

What do the screens show for `O=[N+]([O-])c1ccccc1N/N=C/c1ccc2c(c1)OCO2`?
zVAD death inh: inactive; Hsp70 activator: inactive; TNF necrop inh: inactive; HSF1 activator: 65.4

How did Cc1cc(NC(=O)c2ccccc2)sc1C do in these assays?
zVAD death inh: inactive; Hsp70 activator: inactive; TNF necrop inh: inactive; HSF1 activator: 60

Results for Cc1cccc2cc(-c3ccccc3)c(-c3ccccc3)c[n+]12 ?
zVAD death inh: inactive; Hsp70 activator: inactive; TNF necrop inh: inactive; HSF1 activator: inactive
